In the library only some 8.7% were active in any assay of this set; here they are far more common.
Sfp inh: Sfp phosphopantetheinyl transferase inhibition; Q9F4F7; Biochemical Sfp PPTase activity, qHTS; Potency, µM, most hits filed as inhibitors; hit rate 3.5% among 310,000; AID 1490;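 further: the enzyme is Sfp with the accession as filed and its product quenches rhodamine fluorescence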
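Step 1, compound plus 15 nM Sfp-PPTase, 15 min, room temperature. Step 2, add rhodamine-CoA (5 uM) and BHQ-2-YbbR (12.5 uM). Step 3, read 525/598 nm fluorescence at 0 and 30 min.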
BAZ2B inh: inhibitors of human BAZ2B bromodomain; AlphaScreen BAZ2B-H3K14Ac peptide displacement; hit rate 4.4% among 360,000; Potency, µM (highest dose often 114 µM), actives largely listed as inhibitors; further: nearly all actives have a fitted effect of over 60% in size
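In this displacement format the biotinylated H3(5-23) peptide acetylated at Lys14 serves as ligand at 50 nM, with BAZ2B at 50 nM in PBS pH 7.4 containing 0.01% Tween-20. Donor and acceptor beads are 10 ug/mL final.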
HP1b chromo inh: HP1-beta chromodomain-methylated histone interaction inhibition. P83916. AlphaScreen HP1-beta / biotin-H3K9me3 peptide binding. Potency, µM (highest dose often 114 µM), most hits filed as inhibitors. hit rate 0.56% among 390,000. AID 540317; further: nearly all actives have a fitted effect of over 70% in size
Target sequence (P83916 whole entry, looked up): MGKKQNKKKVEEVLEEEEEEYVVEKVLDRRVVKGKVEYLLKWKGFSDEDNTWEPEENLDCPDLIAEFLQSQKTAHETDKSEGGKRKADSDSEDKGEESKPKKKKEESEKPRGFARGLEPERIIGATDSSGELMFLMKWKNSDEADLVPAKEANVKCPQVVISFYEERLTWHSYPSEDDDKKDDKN
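AlphaScreen: HP1-beta (50 nM) preformed 30 min with biotin-H3(1-18)K9me3 peptide (50 nM) in PBS pH 7.4, 0.01% Tween-20. Compound added for 30 min at RT, then streptavidin donor/nickel chelate acceptor beads (10 ug/mL) for 30 min.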
G9a block: G9a (human) methyltransferase inhibition. Q96KQ7. G9a H3K9 monomethylation, AlphaScreen, 2 h. Potency, µM (top dose mostly 102 µM), most hits filed as inhibitors. hit rate 8.8% among 350,000; further: nearly all actives have a fitted effect of over 75% in size
Target sequence (Q96KQ7 913-1193 limits assumed): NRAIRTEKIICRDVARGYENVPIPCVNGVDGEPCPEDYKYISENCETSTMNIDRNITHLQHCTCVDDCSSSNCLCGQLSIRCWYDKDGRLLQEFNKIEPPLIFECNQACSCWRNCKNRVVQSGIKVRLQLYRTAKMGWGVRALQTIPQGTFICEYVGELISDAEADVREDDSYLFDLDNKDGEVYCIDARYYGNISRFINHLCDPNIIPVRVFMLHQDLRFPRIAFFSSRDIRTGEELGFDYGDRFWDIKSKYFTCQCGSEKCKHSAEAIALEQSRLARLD
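AlphaScreen detection with an anti-monomethyl H3K9 antibody quantified product after a 2 h room-temperature reaction containing 500 nM biotinylated H3K9 peptide, 20 µM SAM and 20 nM enzyme, which had been preincubated 15 min with compound.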
JMJD2A Tudor: inhibitors of human JMJD2A Tudor domain; O75164; AlphaScreen JMJD2A-Tudor / H3K4me3 peptide binding; Potency, µM (doses to about 114 µM), hits mostly inhibitors; hit rate 4.4% among 390,000; further: nearly all actives have a fitted effect of over 50% in size
ALOX12 inh: blocks human arachidonate 12S-lipoxygenase | purified 12hLO, xylenol orange hydroperoxide absorbance | Potency, µM (highest dose often 108 µM), most hits filed as inhibitors | hit rate 1.1% among 580,000
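Hydroperoxide product was detected by ferrous iron/xylenol orange as the 573 to 405 nm absorbance ratio. Arachidonic acid at 40 uM (final) was turned over for 30 min at room temperature by 150 nM human 12hLO, pH 7.0 Hepes buffer, after 15 min compound preincubation.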
Of the large screens only hits and unclear results are named; the others gave an inactive call; ! = not confirmed by another sample. The call rests on the fitted dose curve; in most records, active means well fitted curve in the direction sought with a large enough effect; inconclusive means small, poorly fitted or top-dose-only effect, or another doubt; inactive means no such curve, though single readings can be large; an effect the other way counts as inactive or inconclusive.

O=C(CCc1ccccc1)Nc1cccc2cccnc12	none (no result: Sfp inh, BAZ2B inh, HP1b chromo inh, G9a block, JMJD2A Tudor)
COc1cc(/C=C2\SC(=S)N(NS(=O)(=O)c3ccccc3)C2=O)cc(OC)c1OC	Sfp inh 79.4µM, BAZ2B inh inconclusive, G9a block inconclusive, JMJD2A Tudor inconclusive
CCOc1ccccc1N1CCN(S(=O)(=O)c2cnn(CC)c2)CC1	none (no result: Sfp inh, BAZ2B inh, HP1b chromo inh, G9a block, JMJD2A Tudor)
Cc1ccc(-n2c(SCC(N)=O)nnc2-c2ccccn2)cc1	BAZ2B inh 25µM, JMJD2A Tudor inconclusive
COc1cccc(CNC(=O)C(=O)c2c[nH]c3ccccc23)c1	none (no result: Sfp inh, BAZ2B inh, HP1b chromo inh, G9a block, JMJD2A Tudor)
CCN(CC)CCN1C(=O)C(=O)/C(=C(/O)c2ccc(C)cc2)C1c1cccnc1 (configuration not stated)	none (no result: G9a block)
COc1ccc(C(=O)NCC2COc3ccccc3O2)cc1OC (configuration not stated)	none (no result: Sfp inh, BAZ2B inh, HP1b chromo inh, G9a block, JMJD2A Tudor)
CCN(Cc1ccccc1)C1=CC(=O)OC12CCCCC2	none (no result: Sfp inh, BAZ2B inh, HP1b chromo inh, G9a block, JMJD2A Tudor)
COc1ccccc1-c1ccc(C(=O)O)o1	none
CC(=O)Nc1ccc2oc(-c3cc(C)cc(C)c3)nc2c1	none (no result: Sfp inh, BAZ2B inh, HP1b chromo inh, G9a block, JMJD2A Tudor)
Nn1c(SCc2ccccc2)nnc1-c1ccccn1	BAZ2B inh 14µM
O=C(CCc1ccc(-c2cccs2)o1)NC[C@@H]1C[C@H](F)CN1	none (no result: Sfp inh, BAZ2B inh, HP1b chromo inh, G9a block, JMJD2A Tudor)
CCC(C)(C)n1nnnc1C(c1ccccc1OC)N1CCN(C(=O)c2ccco2)CC1 (configuration not stated)	G9a block inconclusive
CC1CCN(C(=S)c2cn(Cc3cccc(F)c3)c3ccccc23)CC1	BAZ2B inh inconclusive, ALOX12 inh 45µM
N#C[C@H]1[C@H](c2ccccc2)[C@](C#N)(C(=O)c2ccccc2)[C@@H]2C=Cc3ccccc3N21	BAZ2B inh 28µM, G9a block 25µM (no result: HP1b chromo inh, JMJD2A Tudor, ALOX12 inh)
COCCN1C(=O)CC[C@]2(C(=O)NCc3ccccc3Cl)CCCC[C@@H]12	none (no result: Sfp inh, BAZ2B inh, HP1b chromo inh, G9a block, JMJD2A Tudor)
COc1cccc(-n2c(-c3ccc(Cl)cc3)cc3c2CC(C)(C)CC3=O)c1	BAZ2B inh 8.91µM, G9a block inconclusive, JMJD2A Tudor 8.91µM (no result: Sfp inh)
NNC(=S)NCCc1ccccc1	BAZ2B inh inconclusive, JMJD2A Tudor inconclusive, ALOX12 inh inconclusive
CN(C)S(=O)(=O)c1cccc(C(=O)C2=C3SC=C(c4ccccc4)N3CC2)c1	Sfp inh 56µM, G9a block inconclusive
O=C(O)c1ccc(N/N=C/C2=Cc3ccccc3OC2)cc1	G9a block 50.1µM
CCn1c2ccc(C)cc2c2n[nH]c(=S)nc21	G9a block 7.1µM, ALOX12 inh inconclusive
O=C(CN1CCOCC1)N1CCNc2cnc(Nc3ccc(-n4ccnc4)cc3)nc2C1	none (no result: Sfp inh, BAZ2B inh, HP1b chromo inh, G9a block, JMJD2A Tudor)
CC(OC(=O)c1nn(C)c(=O)c2ccccc12)C(N)=O (configuration not stated)	none (no result: Sfp inh, BAZ2B inh, HP1b chromo inh, G9a block, JMJD2A Tudor)
Cc1ccc2nc(N(CCCN(C)C)C(=O)CCc3ccccc3)sc2c1	Sfp inh inconclusive, G9a block inconclusive, ALOX12 inh inconclusive
CC(C)(C)c1ccc(-c2n[nH]c(=S)n2CC2CCCO2)cc1 (configuration not stated)	G9a block 7.94µM, JMJD2A Tudor 31.6µM, ALOX12 inh inconclusive
CCN(CC)CCN(C(=O)c1ccc2c(c1)OCCO2)c1nc2ccc(C)cc2s1	BAZ2B inh 35µM, G9a block 79µM, JMJD2A Tudor inconclusive
CCC(C)(C)NC(=O)Cc1nn(C)c(=O)c2ccccc12	none (no result: Sfp inh, BAZ2B inh, HP1b chromo inh, G9a block, JMJD2A Tudor)
O=S(=O)(c1ccc2ccccc2c1)N1CCN(c2ccc(O)cc2)CC1	HP1b chromo inh inconclusive, JMJD2A Tudor 35µM, ALOX12 inh inconclusive (no result: Sfp inh, BAZ2B inh, G9a block)
O=C(Nc1cccc(C(F)(F)F)c1)Oc1ccc(Cl)c2cccnc12	BAZ2B inh 17.8µM, JMJD2A Tudor 39.8µM, ALOX12 inh inconclusive
Cc1c(Cl)cccc1NC(=S)Nn1cnnc1	Sfp inh 22µM, BAZ2B inh inconclusive, G9a block 8.9µM, ALOX12 inh inconclusive
COc1ccc(-n2c(=O)c3c4c(sc3n(CC(=O)Nc3cc(C)[nH]n3)c2=O)CCC4)c(OC)c1	G9a block inconclusive, JMJD2A Tudor 89µM (no result: BAZ2B inh)
Cc1ccccc1-c1cc(C(=O)N2CCCC2)c2ccccc2n1	G9a block 40µM
Cc1cc(NCCO)nc(-n2nc(C)cc2C)n1	G9a block inconclusive
CCCCOC(=O)c1ccc(NC(=S)NC(=O)c2c(Cl)cnn2CC)cc1	Sfp inh 44.7µM
c1coc(CNC2CCCCCCC2)c1	BAZ2B inh 89µM, G9a block 20µM, JMJD2A Tudor 50µM, ALOX12 inh inconclusive
